Assay results: PubChem BioAssay (NCI)
This is part of a sample that, as a whole, favours compounds with a hit. Of some 79,000 tested, about 15% had one in any assay. Activity calls are given as the source filed them. Rule as the data show it: active = growth inhibition above about 70%; inactive = the rest.

Legend:
[1] = NCI Yeast Anticancer Drug Screen. Data for the rad50 strain (AID 155);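 also: 0% = growth of vehicle-only cultures of the same strain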; conditions: S. cerevisiae rad50 strain growth inhibition; at 50.0 µM; active compounds read high
How it was run: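 A DNA repair-deficient yeast mutant serves as the test organism; compound-induced growth inhibition is calculated against vehicle-treated cells.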

[2] = NCI Yeast Anticancer Drug Screen. Data for the mec2-1 strain (AID 157); conditions: S. cerevisiae mec2-1 strain, at 50.0 µM, active compounds read high
How it was run: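 Cells of the genetically defined mec2-1 yeast strain are incubated with test compound. Inhibition of growth is calculated against vehicle-treated controls.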

[3] = NCI Yeast Anticancer Drug Screen. Data for the sgs1 mgt1 strain (AID 161);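 also: 0% = growth of cultures given vehicle only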; conditions: S. cerevisiae sgs1 mgt1 strain, at 50.0 µM, active compounds read high
How it was run: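 Inhibition of yeast growth, normalised to vehicle-treated controls, is reported for a strain bearing genetic alterations in DNA damage repair.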

[4] = NCI Yeast Anticancer Drug Screen. Data for the cln2 rad14 strain (AID 165);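 also: 0% = growth equal to vehicle treated cultures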; conditions: S. cerevisiae cln2 rad14 strain, at 50.0 µM, active compounds read high
How it was run: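 The screen exposed genetically defined yeast (cln2 rad14) to test compounds and scored growth inhibition relative to vehicle-treated controls.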

[5] = NCI Yeast Anticancer Drug Screen. Data for the bub3 strain (AID 167); conditions: S. cerevisiae bub3 mutant strain, at 50.0 µM, active compounds read high
How it was run: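 Inhibition values come from growth of compound-treated mutant yeast normalised to vehicle-treated controls.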

[6] = NCI Yeast Anticancer Drug Screen. Data for the mlh1 rad18 strain (AID 175); conditions: S. cerevisiae mlh1 rad18 strain growth inhibition; at 50.0 µM; active compounds read high
How it was run: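 Compound-treated yeast growth, normalised to vehicle controls. Strain bears defined DNA repair mutations.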

Measured: growth inhibition

CN(/N=C/c1ccccn1)C1=NCCCN1
inactive: [1] -20.2% | [2] -22% | [3] -23% | [4] 5.35% | [5] -5.4% | [6] -27%

O=C1/C(=C/c2ccccc2)SC(=S)N1C1OC(CO)C(O)C(O)C1O (stereo unspecified)
inactive: [1] 3.45% | [2] 11.8% | [3] -8.4% | [4] 8.95% | [5] -3.95% | [6] 6.9%

CCOC(=O)c1c(-c2ccc(OC)cc2)c(C#N)c(=S)n(C2OC(CO)C(O)C(O)C2O)c1C (stereo unspecified)
inactive: [1] 17.7% | [2] -9.5% | [3] 3.05% | [4] 6.3% | [5] 22.4% | [6] 10.1%

COc1cc([N+](=O)[O-])c2nccc(C)c2c1
inactive: [1] 13.1% | [2] 6.1% | [3] -0.6% | [4] -5.05% | [5] -5.1% | [6] 18.6%

CC(=O)OCC(=O)[C@@]1(O)CC[C@H]2[C@@H]3C[C@H](Cl)C4=CC(=O)C=C[C@]4(C)[C@H]3C(=O)C[C@@]21C
inactive: [1] 15.4% | [2] 3% | [3] 47.5% | [4] 49.5% | [5] -7.75% | [6] 39.5%

NC(CSCc1ccccc1)P(=O)(O)O (stereo unspecified)
inactive: [1] 8.35% | [2] 0.55% | [3] 0.2% | [4] -7.45% | [5] -2.45% | [6] -1.55%

CC(=O)OCCS(=O)Cc1ccccc1 (stereo unspecified)
inactive: [1] -36.9% | [2] -16.5% | [3] -9.05% | [4] -41.4% | [5] 3.6% | [6] 3.15%

CC(=O)OC(C[N+]1(C)CCCCCC1)C[N+]1(C)CCCCCC1
inactive: [1] -34.6% | [2] -4.8% | [3] -17.8% | [4] -27.6% | [5] 7.95% | [6] -11.2%

C=C(C)c1ccccc1N
inactive: [1] -1.75% | [2] -40.4% | [3] -4.65% | [4] 6.95% | [5] -26.4% | [6] 14.1%

C/C(=N\NC(N)=S)c1ccc(C)cc1C
inactive: [1] 45.4% | [2] -3.75% | [3] 57% | [4] 25.9% | [5] 7.55% | [6] 59.5%

NOCc1nnc(Nc2ccccc2)s1
inactive: [1] 7.25% | [2] 3.8% | [3] 5.8% | [4] 19.3% | [5] -4.4% | [6] 5.55%

O=C(Nc1cccc(C(=O)Nc2ccc3cc(S(=O)(=O)O)cc(S(=O)(=O)O)c3c2)c1)Nc1cccc(C(=O)Nc2ccc3cc(S(=O)(=O)O)cc(S(=O)(=O)O)c3c2)c1
inactive: [1] 6.8% | [2] 34.1% | [3] 9.25% | [4] -3% | [5] 3.65% | [6] 33%

CC(NC(=O)NC(C)(C)C)NC(=O)C(N)CC(=O)O (stereo unspecified)
inactive: [1] -51.8% | [2] -20.1% | [3] -25.4% | [4] 19.4% | [5] 12.7% | [6] -20.4%

C=C(CC(=O)OC)C(=O)OC
inactive: [1] 12.3% | [2] -2.9% | [3] 8.45% | [4] 7.8% | [5] 4.15% | [6] 9.45%

CC(C)CC(=O)Cc1nc2n(c1O)C(=N)N=N2
inactive: [1] -35.5% | [2] -15.9% | [3] -14.2% | [4] -40.7% | [5] -11.8% | [6] -20.1%

CCCC(CN1CCCCC1)C(OC(=O)c1ccc(N)cc1)C(F)(F)F (stereo unspecified)
inactive: [1] -14.2% | [2] -13.7% | [3] 24.1% | [4] -30.8% | [5] 67.5% | [6] 22.4%

CC(C)(C)N(OC(=O)c1ccccc1)C(=O)c1ccccc1
inactive: [1] 3.25% | [2] 4.35% | [3] 0.4% | [4] 5.45% | [5] 0.6% | [6] 14.4%

CNn1c(C)n[nH]c1=O
inactive: [1] 4.95% | [2] -15.8% | [3] 10.4% | [4] 20.6% | [5] 3.4% | [6] 17.1%

CC12CCC3c4ccc(OC(=O)c5ccccc5)cc4CCC3C1CC(O)C2 (stereo unspecified)
inactive: [1] -5.5% | [2] 38.1% | [3] 50.2% | [4] 42.7% | [5] 69.6% | [6] 11.9%

O=C(O)CCc1ccc2c(c1)CC1(Cc3ccccc3C1)C2
inactive: [1] 26.1% | [2] 41.8% | [3] 61.2% | [4] 52.6% | [5] 48.1% | [6] 64%

O=c1[nH]nc(Cc2ccccc2)n1CCCl
inactive: [1] 16.9% | [2] 13.8% | [3] 15.6% | [4] -3.7% | [5] 8.35% | [6] 11.5%

O=C1C2CCC(C2)C1CN1CCOCC1 (stereo unspecified)
inactive: [1] -10.7% | [2] 3.25% | [3] -1.25% | [4] 0.5% | [5] -7.35% | [6] -7.35%

CCOc1cccc(-c2ccccc2)c1
inactive: [1] 18.3% | [2] 17.6% | [3] 16.9% | [4] 9.35% | [5] 1.1% | [6] -0.35%

C=CCN1C(N)=C(C#N)C(C#N)(C#N)C1CCC (stereo unspecified)
inactive: [1] 1.2% | [2] 7.65% | [3] -47.9% | [4] 15.8% | [5] -16.6% | [6] -36.6%

CN1C(C)(C)CC(O)(C(O)(c2ccccc2)c2ccccc2)CC1(C)C
inactive: [1] 10.4% | [2] -9.35% | [3] -14.6% | [4] -14% | [5] -11.2% | [6] 3.7%

NC(N)=Nc1nc2ccccc2[nH]1
inactive: [1] 15.9% | [2] -2.85% | [3] 19.4% | [4] -26.4% | [5] 11.7% | [6] 18.1%

COc1cc(C(=O)C(C=O)c2ccccc2)c([N+](=O)[O-])cc1OC (stereo unspecified)
inactive: [1] 14.8% | [2] 21.4% | [3] 21.5% | [4] 25.8% | [5] 43% | [6] 23.1%

CC(O)c1cc2c(s1)C(=O)c1scc(C(C)O)c1C2=O (stereo unspecified)
active: [1] 89.8% | [2] 93.1% | [3] 92% | [4] 90.8% | [5] 91.4% | [6] 90.8%

O=C1C2=C(Nc3cc([N+](=O)[O-])ccc3N2)OC1c1ccc(Cl)cc1Cl (stereo unspecified)
inactive: [1] -2.35% | [2] 23.4% | [3] 5.2% | [4] 10.7% | [5] -7% | [6] 13.2%

O=c1/c(=C/c2ccccc2F)sc2nc3ccccc3n12
inactive: [1] -2.85% | [2] -11.3% | [3] 12.2% | [4] 29% | [5] 21.1% | [6] 12.3%

O=C(N=Nc1c(O)[nH]c2ccc(Br)cc12)c1ccncc1
inactive: [1] -1.75% | [2] 2.8% | [3] 9.6% | [4] 3.2% | [5] 8.25% | [6] -10.1%

Cc1cc2c(c(S(=O)(=O)c3ccc(Cl)cc3[N+](=O)[O-])c1)NCCC2
inactive: [1] 6.4% | [2] 11% | [3] 8.25% | [4] 15.3% | [5] 15.7% | [6] -0.7%

C=C1CC[C@H]2C(C)=CC[C@@H]3[C@H](OC(=O)[C@H]3CN(C)C)[C@@H]12
inactive: [1] 8.05% | [2] -4.45% | [3] 1.5% | [4] 32.7% | [5] 26.4% | [6] 16.2%

C=C(C)c1nc(C#N)c(N)o1
inactive: [1] 33% | [2] 5.6% | [3] -13.4% | [4] 4.5% | [5] -37.8% | [6] -33.4%

COc1ccc(/C=C/C=C/C(=O)O)cc1OC
inactive: [1] -2.8% | [2] -9.7% | [3] -12.4% | [4] 5.85% | [5] 2.8% | [6] 15.1%

CC[n+]1ccccc1Br
inactive: [1] 19.2% | [2] 18.6% | [3] 10.1% | [4] -7.4% | [5] 6.05% | [6] 18.6%

C1OC[C@@H]([C@H]2COCO2)O1
inactive: [1] -15.4% | [2] -11.4% | [3] -7% | [4] -0.8% | [5] 1.95% | [6] -11.7%

COc1cc2c(cc1OC)C1CCN3CCCC3N1CC2 (stereo unspecified)
inactive: [1] -7.8% | [2] 7.6% | [3] 0.1% | [4] -14.9% | [5] 2.2% | [6] 3.3%

CCCCC1CC(c2ccc(Cl)cc2)=NO1 (stereo unspecified)
inactive: [1] 26.9% | [2] -7% | [3] 16.6% | [4] -1.55% | [5] 3.75% | [6] 20.2%

Oc1ccc(C(O)CNCCCCCCNCC(O)c2ccc(O)c(O)c2)cc1O (stereo unspecified)
inactive: [1] -17.2% | [2] 6.65% | [3] -2% | [4] 6.5% | [5] -1.45% | [6] -4.65%

N#CC(C(=O)C(=O)Nc1cccc(C(F)(F)F)c1)c1cccc(Cl)c1 (stereo unspecified)
inactive: [1] 19.1% | [2] 11.4% | [3] 14.8% | [4] 12.2% | [5] 19.6% | [6] 28.9%
